Assay [1] in a line: CCTE_Deisenroth_DEVTOX-GLR_legacy_CellCount: (Legacy) Viability Assessment in CCTE's DevTox GLR-Endo Assay, Deisenroth Lab (AID 2284331). To be noted: actives raise or lower the signal. The method in brief: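 Seed RUES2-GLR 24 h; differentiate 48 h, dosing at 0 and 24 h; fix, stain nuclei; image 5 fields/well; count nuclei. Conc. 1 nM - 200 uM, single technical replicate, n=4 experiments; bidirectional fit vs 0.2% DMSO.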

Assay [2] can be described thus: TAMU_PeakParms_SingleDonor1434_Asystole: Texas A&M University (TAMU) 1.5-hr Human Induced Pluripotent Stem Cell (iPSC)-derived Cardiomyocytes Calcium (Ca+2) Flux Assay for Cardiotoxicity: Asystole (quiescence of beating) (AID 2284328; active means hit-call score of the fitted dose curve at least 0.9, where 1 is the maximum). In a few lines: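 Average Ca2+-flux peak frequency (beats/s) was recorded in single-donor iPSC-derived cardiomyocytes after 90 min exposure (0.2–100 uM final, 0.5% DMSO). Asystole POD set as EC95 against DMSO, no preprocessing.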

The subject of assay [3] is Brachyury (BRA) Protein Expression, Deisenroth Lab, TBXT (gene 6862). Description: CCTE_Deisenroth_DEVTOX-GLR_legacy_Bra: (Legacy) CCTE's DevTox GLR-Endo Assay Evaluation of Brachyury (BRA) Protein Expression, Deisenroth Lab (AID 2284329). The method in brief:
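Human pluripotent RUES2-GLR line was exposed twice during 48 h differentiation to a 10-point series, 1 nM - 200 uM. Fraction of Bra-positive cells was scored by imaging against pluripotent baseline and fitted after 0.2% DMSO subtraction.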

Assay [4] is described as follows: IUF_NPC1_cytotoxicity_72hr: Cytotoxicity Assessment at 72 hours in the Leibniz Research Institute for Environmental Medicine (IUF) Neural Progenitor Cell Proliferation Assay (NPC1) (AID 2284332; active means hit-call score of the fitted dose curve at least 0.9, where 1 is the maximum;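 further: rising LDH signal means more cytotoxicity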). As to the method: IUF_NPC1 is a cell-based, multiplexed assay that uses hNPC, a human primary neural progenitor cells, with measurements taken at 72 hours after chemical dosing in a 96-well plate. Human neural progenitor cells (hNPC) are generated from human fetal brain cortex at gestational week (GW) 16-19. Grown in suspension culture and under proliferative conditions (proliferation media and growth factors), these cells represent neural progenitor cell proliferation. In the NPC1 assay, hNPC's are exposed to the test compound for 72h. Cell proliferation is assessed as an increase in sphere area using automated phase contrast imaging and as incorporation of Bromodeoxyuridine (BrdU) during DNA synthesis using a luminescence-based cell proliferation ELISA. In parallel, the cell viability is assessed using an alamar blue viability assay and the cytotoxicity using a lactate dehydrogenase dependent membrane integrity assay.IUF_NPC1_cytotoxicity_72hr is one of 4 assay components measured from the IUF_NPC1 assay. It is designed to measure cytotoxicity at 72 hrs due to loss of membrane integrity. LDH measurements are performed from medium supernatants of each well and are based on the reduction of resazurin to resorufin measured as fluorescence signal (relative fluorescence unit) in a multiplate reader. Data from the IUF_NPC1_cytotoxicity_72hr component was analyzed at the endpoint IUF_NPC1_cytotoxicity_72hr in the positive analysis fitting direction relative to the dynamic range and baseline of activity. Using a type of viability reporter, gain-of-signal activity can be used to understand cytotoxicity effects.
After the cell expansion period, the cells are cultured for up to four weeks in which they are passaged every week. Between one to three days after passaging, depending on the size chosen for passaging, spheres at a size of 0.3 mm are used in the assay. For the assessment of neural progenitor cell proliferation, the spheres are plated in poly-Hema coated 96-well U-bottom plates filled with proliferation medium containing growth factors (EGF and FGF). One 0.25 - 0.35 mm big sphere is plated in the middle of each well. Within 3 days NPCs proliferate and grow in size. Cultivation during the test method is performed at 37C and 5% CO2 at a pH of 7.2-7.6. As a positive control, spheres are cultivated in the absence of growth factors (EGF and FGF), which dramatically reduces proliferation. Exposure starts on the plating day (day 0) and is continued over three days, without chemical renewal, until the experiment is terminated. The assay is terminated by the assessment of cell viability, cytotoxicity, and proliferation by BrdU. All endpoints are generated from the same experimental run and from each well/sphere in the 96-well plate.

Assay [5] can be described thus: CCTE_Deisenroth_5AR_NBTE_acceptor: CCTE's 5alpha-reductase NanoBRET Target Engagement Assay - Autofluorescence Screen, Deisenroth Lab (AID 2284321).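 Further: compound fluorescence in the acceptor channel under 460 nm excitation flags autofluorescence artifacts.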 To be noted: actives raise or lower the signal. In a few lines:
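Chemicals diluted to a nominal 100 uM in DMSO were scanned at 460 nm excitation. Samples were read in three independent runs (n=3). Gain or loss of acceptor signal was fitted relative to DMSO.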
(In general: In BRET a luciferase serves as donor, and the signal depends on an acceptor being close.)

Assay [6] deals with SRD5A2 (gene 6716). Description: CCTE_Deisenroth_5AR_NBTE_ratio: CCTE's 5alpha-reductase NanoBRET Target Engagement Assay - Ratio, Deisenroth Lab (AID 2284322). The following applies: actives raise or lower the signal. The method in brief:
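HEK293T transiently expressing SRD5A2-NanoLuc; cells exposed to chemical (8-point, 10 nM - 29.9 uM) for 5 h total, testosterone tracer added for final 2 h. NanoBRET acceptor/donor ratio (650/460 nm), bidirectional fit vs DMSO.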

The nature of assay [7]: VALA_TUBIPS_Antagonist_CellCount: Viability Assessment in the VALA Sciences human iPS-derived Endothelial Tubule Formation (TUBIPS) Antagonism Assay (AID 2284335; active means hit-call score of the fitted dose curve at least 0.9, where 1 is the maximum).
A short description of assay [8]: VALA_MIGHUV1_ScratchOnly_WoundArea: VALA Sciences human Umbilical Vein Endothelial Cell Migration (MIGHUV) Assay, Area of Scratch Wound Inhibited Recovery (AID 2284336; active means hit-call score of the fitted dose curve at least 0.9, where 1 is the maximum). In a few lines: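 HUVEC monolayers (9000 cells/well) were scratched after 24 h, dosed within 30 min (six concentrations, triplicate, 0.1% DMSO), allowed 24 h recovery, then fixed. Hoechst-stained nuclei in the wound imaged; cytochalasin D as reference.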

Assay [9] in a line: VALA_TUBHUV_Agonist_TubuleLength: VALA Sciences human Umbilical Vein Endothelial Tubule Formation (TUBHUV) Agonism Assay (AID 2284337; active means hit-call score of the fitted dose curve at least 0.9, where 1 is the maximum). The method in brief: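 HUVEC co-cultured with fibroblasts (1:3) 3 days in 10 ng/ml VEGF, then 3 days with compound plus VEGF; 0.1 % DMSO neutral control. Fixed, nuclear and CD31 stained; tubule length by fluorescence imaging.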
Assay [10] is described as follows: VALA_TUBIPS_Agonist_CellCount: Viability Assessment in the VALA Sciences human iPS-derived Endothelial Tubule Formation (TUBIPS) Agonism Assay (AID 2284338; active means hit-call score of the fitted dose curve at least 0.9, where 1 is the maximum).

Inconclusive results are not listed. The source made the active and inactive calls. How the source made its calls, unless noted: active means hit-call score of the fitted dose curve at least 0.9, where 1 is the maximum; inactive means score below 0.9.

What is called AC50 is the midpoint of the concentration-response curve, whichever way the signal moves. For the compound `CN(C)CCOC(c1ccccc1)c1ccccc1`, the AC50 in assay [1] was 63.9 µM (active).

With `O=C1NS(=O)(=O)c2ccccc21`, the result in [2], in assay [3], in assay [1] and in assay [4] was inactive.

Regarding `CCc1ccccc1O`, the compound was called inactive in assay [5] and in [6].

In the case of `O=C1OC2(c3ccccc31)c1cc(I)c(O)c(I)c1Oc1c2cc(I)c(O)c1I`, the AC50 was 1.79 µM (active) in assay [5] and 6 µM (active) in assay [6].

For `CCCCCCCCCCCCOS(=O)(=O)O`, the AC50 in assay [5] is 44.8 µM (active); in [6], 83.9 µM (active).

For `CC(=O)Nc1ccc(O)cc1`, the result in assay [2], in [3], in assay [1] and in [4] was inactive.

`CC(C)c1c(C(=O)Nc2ccccc2)c(-c2ccccc2)c(-c2ccc(F)cc2)n1CC[C@@H](O)C[C@@H](O)CC(=O)O`: in [4], the result was inactive.

As for `NC(=NCCCCCCN=C(N)/N=C(\N)Nc1ccc(Cl)cc1)/N=C(\N)Nc1ccc(Cl)cc1`, the AC50 in [5] is 50 µM (active); in [6], 81 µM (active).

For the compound `O=C(CCCN1CCC(O)(c2ccc(Cl)cc2)CC1)c1ccc(F)cc1`, the compound was called inactive in assay [4], in [7], in assay [8], in assay [9] and in assay [10].

Regarding `CCCCCCc1ccc(N)cc1`, in assay [5], the compound was called inactive. For the same compound, in assay [6], the AC50 is 50 µM (active).

As to `COc1cc([N+](=O)[O-])ccc1N`, the compound was classed as inactive in assay [5]. The AC50 in assay [6] is 50 µM (active).

For `CCCCCCCCCCCC`, the compound was called inactive in assay [5] and in [6].

With `CCCCc1oc2ccccc2c1C(=O)c1cc(I)c(OCCN(CC)CC)c(I)c1`, the call in assay [5] and in assay [6] was inactive. Besides, the AC50 is 19.8 µM (active) in [3] and 18.2 µM (active) in assay [1].

`CN(Cc1cnc2nc(N)nc(N)c2n1)c1ccc(C(=O)N[C@@H](CCC(=O)O)C(=O)O)cc1`: the AC50 in assay [1] was 0.359 µM (active).

The values are drawn from PubChem BioAssay (EPA / NIEHS).
